Measurements: the supplement of paper PMC6555819

What was measured:
Assay in all cases: PBM binding z-score (relative to random genomic background probes); higher = stronger binding; sequences stand for … in GC…GCGATTGACAGCGTAGAATGAAGG
[1] = test system: FXR:RXRa (NR concentration 270 nM, RXRa partner concentration 90 nM)
Method in brief: (§1)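 Binding z-scores were set against random background probes. The data came from custom Agilent 4×180K protein-binding microarrays carrying double-stranded probes with 34-nt variable regions, incubated 1 h with ligand-free nuclear receptor dimers. Partner-specific antibodies detected binding, and scanned fluorescence was regression-normalized.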

[2] = test system: LXRa:RXRa (NR concentration 270 nM, RXRa partner concentration 90 nM)
Method in brief: as §1

[3] = test system: LXRa homodimer (NR concentration 270 nM)
Method in brief: as §1

[4] = test system: LXRb:RXRa (NR concentration 270 nM, RXRa partner concentration 90 nM)
Method in brief: as §1

[5] = test system: LXRb homodimer (NR concentration 270 nM)
Method in brief: as §1

[6] = test system: PPARa:RXRa (NR concentration 270 nM, RXRa partner concentration 90 nM)
Method in brief: as §1

[7] = test system: PPARg:RXRa (NR concentration 180 nM, RXRa partner concentration 90 nM)
Method in brief: as §1

[8] = test system: PPARg:RXRa 270nM:90nM, anti-RXR (NR concentration 270 nM, RXRa partner concentration 90 nM)
Method in brief: as §1

[9] = test system: PPARg:RXRa 30nM:10nM, anti-RXR (NR concentration 30 nM, RXRa partner concentration 10 nM)
Method in brief: as §1

[10] = test system: PPARg:RXRa 90nM:30nM, anti-RXR (NR concentration 90 nM, RXRa partner concentration 30 nM)
Method in brief: as §1

Sequence	PBM binding z-score [1]	PBM binding z-score [2]	PBM binding z-score [3]	PBM binding z-score [4]	PBM binding z-score [5]	PBM binding z-score [6]	PBM binding z-score [7]	PBM binding z-score [8]	PBM binding z-score [9]	PBM binding z-score [10]
GCGACTGGGGCAAAGCAGGTTACCATGAGGTTGG	0.529	0.0146	-0.506	0.0618	-0.859	1.1	1.18	1.05	-0.313	0.335
GCGACTGCGGCATCAGCAGGTTACCATAACTTAA	-0.558	-0.742	0.0285	-0.388	-1.12	-0.34	-0.014	-0.695	-0.628	-0.649
ATAAGTAGGTTATCGGGTCATTCAGTTTGCGCAT	3.42	3.08	1.77	3.11	1.39	5.07	7.54	6.6	3.83	6.09
ATATGTAGGTTAGCTGGGGTAATTCAGACTAGGC	0.983	0.79	0.216	1.28	0.815	2.91	3.61	3	0.942	2.01
ATACCAAGGTGATCGTGAGCTCGTTGATACTAAC	0.125	-0.0736	-0.322	0.0963	-0.116	0.174	0.373	-0.151	-0.316	-0.0822
CCTACTGGGCCAAAGGTTATTGATTCCAATGCTC	0.648	1.32	0.345	1.76	-0.363	5.33	10.4	9.22	8.72	10.5
ATCGAAAGGTCGAGGTTAGTATAGAGAAAGGGAA	3.77	3.57	0.422	2.93	0.526	4.48	3.03	3.6	1.65	2.68
TCTAGTTGGTCACGGAGGTCAAACACGACGGGTA	4.19	4.67	4.58	4.25	1.38	4.39	3.25	4.13	3.76	4.08
TAGAGTAGGTTAGTCGGGGCATTCAGCCAACATA	0.871	0.485	0.155	0.87	1.54	1.16	0.583	1.65	0.884	1.33
CCTTTTAGTTGACCATAAGGGCAACCGAAGCTCG	0.795	0.621	0.344	0.707	1.3	0.649	0.247	0.669	0.0181	0.427
ATCTCTAGGGAACCAAGTTCAGTGAATGCCGAAC	-0.221	0.011	0.471	0.284	0.239	0.00792	-0.0553	0.046	0.00419	0.0789
AGTCAAAGTTCACTTGGTAACGTAAGATTCAGCT	4.85	5.05	3.34	3.4	1.63	3.85	5.08	5.79	2.52	4.52
TTACCAAGGTGAAAGGTCGTTGATGCACGCCTTG	3.49	3.43	0.252	2.79	-0.555	5.38	9.01	7.94	6.67	8.46
GATACAGGGTCACCTAGAGGCCAGAGTATGGAAA	6.92	4.72	-0.102	3.99	-0.035	5.79	6.93	6.02	2.71	4.91
TCATATAGATAAATGCTAGGTGAAAGTCCGATCT	0.784	0.813	0.103	0.591	-0.152	0.912	0.876	2.09	3.93	3.03
CCTTACGGGTCAAGGTTATAGTACGGGTGGTACG	6.07	3.88	0.501	3.24	0.225	5.17	4.78	4.77	1.91	3.37
TCTTGTACATCAAGCAGGTTAAGAAAGCCTGAGT	0.785	0.852	-0.0231	0.861	0.106	1.05	-0.153	1.37	3.03	2.18
CCTTACGGGTCACTCCAGGTTATAGCGTCGGAGT	5.26	7.75	1.89	5.52	0.0674	4.65	3.13	3.94	1.17	2.7
ATCGAAAGGTCGAGGTGAGTGTAGAGAAAGGGAA	4.53	3.52	0.118	2.74	0.572	4.69	3.13	3.76	1.42	2.6
GCTCGGAGGACACGGTCAGAGCTTTGTCCGTAGA	-0.337	-0.705	-0.568	-0.918	-1.3	-0.523	-0.859	-0.893	-1.3	-1.06
GCAGCCAGGTGAAACGCAGGTAACTCAGGGTGGC	-0.375	-0.533	-0.628	-0.952	-1.52	0.132	0.166	-0.353	-0.793	-0.229
ATAAGTAGGTTAAGGGTCATTCAGGTTGGTTCGC	4.91	4.67	3.52	4.65	2.15	6.55	12	9.92	10.7	11.2

Sequence	PBM binding z-score [1]	PBM binding z-score [2]	PBM binding z-score [3]	PBM binding z-score [4]	PBM binding z-score [5]	PBM binding z-score [6]	PBM binding z-score [7]	PBM binding z-score [8]	PBM binding z-score [9]	PBM binding z-score [10]
GGAACGAGGGCATTCGAGTTGAAAGCATGGCGAT	1.15	2.67	-0.268	0.406	-1.04	1.85	0.762	0.887	-0.332	0.259
AGTCAAAGTTCAGGACGAGGTAACGTCAAGCACG	4.26	3.98	1.22	1.77	-0.0254	3.5	4.43	4.98	1.87	4.04
TAGCCTAGGTCAGATCGGGCCGGTATACGCTATA	1.49	0.768	-0.645	0.506	-0.232	1.27	0.615	0.655	-0.199	0.0642
ACTTACGGGTCAACGAGGTAATAGCACGCGTATA	6.86	4.42	0.29	3.61	0.727	5.72	5.56	5.53	2.48	4.37
TCTTGTAGATCAGCAGGTTAAAAAAGCTGGCCAA	0.198	0.216	-0.0606	0.293	-0.538	0.844	-0.455	1.44	2.6	1.94
AGAATGAGGTAATTAAGATCAGGGAATTGCGGTC	0.0653	0.204	-0.0232	-0.116	-0.24	0.241	0.544	0.141	-0.00971	-0.0571
TAGCCTACGTCATGGGCCAGTATACCACGCGAAC	-0.49	-0.556	-0.342	-0.379	-0.666	-0.649	0.599	-0.711	-0.624	-0.961
GCTGCTAGGTCAACTGATGGTCGGCTAAAGCTCG	3.88	3.08	0.00529	1.89	-0.133	3.7	2.39	3.16	0.547	1.99
TTACCAAGGTGAGCTGAGGTCGTCGATCCAACTC	1.73	0.879	-0.506	0.696	-1.82	1.82	0.26	1.06	-0.186	0.372
TCTGCGAGGTCAACGATGGTCAGCTAATCTGCTA	6.96	5.84	1.07	4.75	1.01	5.65	5.8	6.12	3.37	4.91
CCTAGCAGGCCACTCTGGGTCACTCAAGGCTTGA	1.22	4.55	0.221	1.91	-0.897	2.33	0.363	0.663	-0.56	0.0943
CCTCGGAGGACAACATGAGGTCAGAGCTGCCAGA	1.56	3.37	3.95	2.18	-0.278	2.38	0.717	0.534	-0.623	0.0899
CCGACTGTGGCAAGGTTACCATAACGCACAGCCA	0.166	0.546	-0.172	0.46	-0.922	1.07	1.1	0.984	-0.132	0.352
CCTAGCAGGCCAATCTGGGTCAATCAAGGCTTGA	0.324	1.22	-0.656	0.742	-1.17	3.09	1.49	1.95	-0.105	1
AATTCAGGGTCATCGTAGGCCAGAGTACGCACAG	7.63	6.71	4.2	5.55	2.29	6.2	7.36	7.02	3.49	5.72
GCTCGGAGGACAAGGTGAGAGCTTTGTCCGTAGA	-0.399	-0.339	-1.2	-0.463	-1.12	-0.0348	-0.809	-0.0501	-1.12	-0.422
TATACAGGGTCAAAGGCCTGAGTACGAATGTCGA	7.13	6.36	2.31	4.5	2.28	5.81	6.92	6.47	3.45	5.74
GGAACGAGGGCAAAGTTGATAGGATCTGTCGACG	1.38	1.05	-0.433	0.86	-0.537	4.22	6.9	6.73	5.71	6.95
GGAACGAGGGCCAGTTGATAGCAGAGTTTGATGG	-0.532	-0.8	-0.645	-1.21	-0.96	-0.53	0.258	-0.67	-0.491	-0.758
TCGAGTAGGTTATGGGCATTCAGAATGGCGTCGA	-0.455	0.186	-0.538	-0.2	-1.18	0.825	0.399	1.47	0.906	1.13
CCGACTGGGGCATAGGTTACCATACTCAGTACGA	-0.122	-0.0807	-0.232	0.581	-1.1	3.58	8.18	7.34	6.9	7.37
TCTAGCAGGCCAGAGGGTCACACAAGAGGTACGG	1.67	1.66	-0.408	1.83	-1.34	3.11	2.49	3.28	2.36	3.09
